# Screens as filed in PubChem.
# An excerpt weighted towards active compounds, which were near 4.1% of everything screened.
# hcDAF12 agonist: activators of H. contortus DAF-12 nuclear receptor; actives 1.4% (n = 370,000); HEK293 hcDAF-12 lit1-tk-luc reporter, luminescence; 0% DMSO, 100% Δ7-dafachronic acid; activation, % at 6.8 µM; AID 652067;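 active means activation above the mean of all tested compounds plus 3 SD, cut at about 5.5% in these data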;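 further: 100% = response to 3 µM Δ7-dafachronic acid high control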
# DAX1 inh-1: inhibitors of DAX1 repression of SF-1 activated StAR promoter; HEK293T StAR-luciferase reporter, SF-1/DAX-1 repression relief; inhibition, % at 6.8 µM; actives 1.1% (n = 370,000);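 active means inhibition above the mean over all tested compounds plus 3 SD, cut at about 3.6% in these data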;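 further: 0% = DAX-1 cells with DMSO and 100% = cells lacking DAX-1 with DMSO; higher inhibition means more luminescence from relief of DAX-1 repression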
# ssDAF12 agonist: activates DAF-12 receptor from parasite S. stercoralis. HEK293 ssDAF-12/GRIP1 lit1-tk-luc reporter, luminescence; % of 3 µM dafachronic acid response. activation, % at 6.8 µM. actives 1% (n = 370,000). AID 652126;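 active means activation above the mean over all tested compounds plus 3 SD, cut at about 0.9% in these data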;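 further: 0% = DMSO-only wells and 100% = 3 µM delta7-dafachronic acid wells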
# DAX1 inh-2: inhibits human nuclear receptor DAX1; AID 504766; HEK293 Gal4-DAX1 luciferase reporter, luminescence; actives 0.99% (n = 340,000); P51843; inhibition, % at 6.75 µM;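 active means inhibition above the mean over all tested compounds plus 3 SD, cut at about 4.2% in these data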;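 further: 0% = DAX1-transfected cells with DMSO and 100% = empty-vector control cells with DMSO; inhibition shows as a rise in luminescence from relieved DAX1 repression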
# hgDAF-12 ag: agonists of H. glycines DAF-12 nuclear receptor | HEK293 GAL4-hgDAF12 UAS-luciferase reporter, agonist luminescence; normalized to butyrate control | activation, % at 6.8 µM | actives 1.8% (n = 370,000) | AID 687014;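 active means activation above a cutoff set at the mean of all screened compounds plus 3 SD, cut at about 10% in these data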;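 further: 0% = DMSO wells and 100% = sodium butyrate wells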
# LXRb hcDAF ctr: LXR-beta agonism as hcDAF-12 counter-screen | shares compounds with hcDAF12 agonist | HEK293 Gal4-LXR tk-luc reporter, luminescence, 24 h; normalized: DMSO 0%, positive control 100% | activation, % at 6.8 µM | 3,400 tested, under 10 active | AID 743027;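 active means mean percent activation of the reporter above a cutoff set as the average over tested compounds plus their standard deviation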
# Target sequence (P55055 whole entry, looked up, the tested form may be a part): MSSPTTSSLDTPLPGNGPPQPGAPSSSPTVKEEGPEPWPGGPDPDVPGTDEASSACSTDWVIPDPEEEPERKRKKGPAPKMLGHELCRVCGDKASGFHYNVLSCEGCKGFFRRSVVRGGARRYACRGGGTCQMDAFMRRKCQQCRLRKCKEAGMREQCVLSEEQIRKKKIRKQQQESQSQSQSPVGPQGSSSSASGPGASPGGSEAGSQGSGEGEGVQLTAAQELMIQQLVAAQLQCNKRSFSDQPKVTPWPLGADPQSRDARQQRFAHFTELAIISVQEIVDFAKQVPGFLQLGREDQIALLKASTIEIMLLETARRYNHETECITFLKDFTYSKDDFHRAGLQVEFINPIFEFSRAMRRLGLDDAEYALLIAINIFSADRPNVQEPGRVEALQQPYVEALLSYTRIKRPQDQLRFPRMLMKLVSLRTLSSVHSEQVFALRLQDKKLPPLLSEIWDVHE
# hcDAF12 conf: confirmation of H. contortus DAF-12 agonists | shares compounds with hcDAF12 agonist | HEK293 hcDAF-12 lit1-tk-luc reporter, luminescence; % of Δ7-dafachronic acid response | activation, % at 6.8 µM | actives 61% (n = 3,400);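 active means mean activation across triplicate tests above the threshold derived from the earlier primary screen, cut at about 5.5% in these data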;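 further: 0% = DMSO only wells and 100% = 3 µM Δ7-dafachronic acid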
# Starred values were filed as active, the others as inactive; . = not tested or not shown.
SMILES,hcDAF12 agonist,DAX1 inh-1,ssDAF12 agonist,DAX1 inh-2,hgDAF-12 ag,LXRb hcDAF ctr,hcDAF12 conf
CCCOc1ccc(C(=O)NC(=S)Nc2nc3ccccc3s2)cc1,6.9*,0.8,0.1,0.7,1.5,0.0,7.6*
Nc1ncnc(N)c1NC(=O)c1cc(Cl)c(OCc2ccccc2)c(Cl)c1,0.5,0.0,-1.4,0.7,-0.8,.,.
O=C(Nc1ccc(Cl)c(Cl)c1)C1CCN(c2ncccn2)CC1,-2.4,-0.9,-1.4,.,5.9,.,.
Cc1ccc(CNc2nc3ccccc3s2)s1,10.4*,4.0*,1.0*,-2.5,6.3,1.4,11.8*
O=C(c1cc2ccccc2oc1=O)N1CCOCC1,6.7*,2.8,0.4,2.9,10.7*,0.8,5.6*
Cc1ccc(N/N=C(\C#N)C(=N)N2CCCCC2)cc1,6.9*,2.8,1.2*,7.4*,18.9*,1.6,10.8*
CCOC(=O)[C@@]12CCCC3=C1N(CCC3)C(=O)[C@H]2CC(=O)NCc1cccc2ccccc12,-1.4,0.6,-1.6,.,-0.1,.,.
CC(=O)c1ccc(OCc2cc(=O)n3ccsc3n2)cc1,9.8*,1.4,-1.0,3.8,8.8,0.3,3.1
COC(=O)[C@@]12CCCCC3=C1N(CCC3)C(=O)[C@H]2CC(=O)N1CCC(c2ccccc2)CC1,-0.7,-0.8,-1.8,.,0.4,.,.
O=C(NC(=S)Nc1nc(-c2ccccc2)cs1)c1ccco1,7.0*,-0.1,0.0,0.6,-1.3,0.0,7.3*
Cc1ccc(/C=C/c2nnc(-c3ccc(C)cc3)o2)cc1,1.4,0.6,-1.0,0.2,2.4,.,.
O=S(=O)(c1ccccc1)N1CCCc2nc(-c3ccc(Br)cc3)ccc21,-0.1,-0.5,-1.4,.,-0.4,.,.
CCOC(=O)Nc1ccc2c3c(cccc13)-c1ccccc1-2,8.2*,4.2*,0.5,1.5,7.2,0.1,7.7*
O=C1c2cccc3c(N4CCOCC4)c([N+](=O)[O-])cc(c23)C(=O)N1c1cccc2ccccc12,6.8*,0.4,-1.1,0.5,-0.2,-0.4,-0.7
COc1ccc(S[C@]2(C(=O)N3CCN(c4ncccn4)CC3)CC(=O)N(S(=O)(=O)c3ccc(F)cc3)[C@@H]2c2ccc(OC)cc2)cc1,-1.3,-2.6,-1.6,.,0.6,.,.
COc1cc(/C=N/Nc2ccc(C(=O)O)cc2)ccc1O,6.8*,2.9,0.5,-1.7,5.6,1.0,6.4*
O=[N+]([O-])c1ccccc1/C=C/C=Nn1c(-c2ccc(F)cc2)n[nH]c1=S,6.6*,-0.3,0.1,.,3.2,-0.2,5.1
C=C(C)C1CC=C(C)/C(=N/NC(=O)c2cccc([N+](=O)[O-])c2)C1 (stereo unspecified),1.1,-0.4,-1.0,0.9,4.1,.,.
Cc1ccc(-c2csc(NC(=S)NC(=O)c3cccs3)n2)cc1,1.7,0.1,-1.2,-0.1,2.4,.,.
COc1ccc2nc(N=Nc3ccc(O)c4ccccc34)sc2c1,11.9*,-0.4,0.6,-0.1,1.9,-0.2,1.5
Cc1cccc2c(N=Nc3ccccc3)c(O)[nH]c12,14.2*,2.4,4.4*,5.4*,21.9*,2.1,21.0*
COc1cc(F)c(S(=O)(=O)N2CCCN(S(=O)(=O)c3cccc(N)c3)CC2)c(F)c1,3.0,.,-0.8,.,6.5,.,.
COCCCNC(=O)C[C@H]1C(=O)N(Cc2ccc(OC)cc2)C2=CCCCC[C@@]21C(=O)OC,-0.9,-0.2,-1.2,.,0.5,.,.
CCOC(=O)c1c(C)oc2c1c1c(c3ccccc32)OCN(Cc2ccccn2)C1,6.8*,2.0,1.2*,4.0,6.3,0.7,8.5*
CC(NC(=O)c1ccc(Br)o1)C1CCCO1 (stereo unspecified),-0.6,0.1,-1.2,0.4,0.7,.,.
SMILES,hcDAF12 agonist,DAX1 inh-1,ssDAF12 agonist,DAX1 inh-2,hgDAF-12 ag,LXRb hcDAF ctr,hcDAF12 conf
O=C(Nc1ccccc1Cl)C(=O)c1cn(CC(=O)N2CCOCC2)c2ccccc12,7.6*,0.7,0.3,2.4,6.7,0.9,8.6*
CCOC(=O)c1c(C)oc2c1c(CN1CCN(C(=O)OCC)CC1)c(O)c1ccccc12,8.6*,1.9,0.7,1.3,13.0*,0.4,5.1
O=C(Nc1ccccc1Cl)c1ccc(-c2ccccn2)s1,8.7*,2.1,0.3,5.0*,10.6*,0.6,3.4
COc1ccccc1C(=O)Nc1cc(Cl)ccc1O,9.8*,0.2,0.3,-0.1,2.8,0.0,5.8*
Fc1cccc2sc(Nc3nc4cc5c(cc4s3)OCCO5)nc12,10.1*,1.8,0.2,1.1,2.0,2.1,20.4*
CCOc1ccc(C=Nc2cccc3ncccc23)cc1,9.2*,-0.7,0.2,1.7,-0.4,-0.1,3.8
CN1CCN(c2nc3cc(N4CCOCC4)ccc3s2)CC1,0.7,1.0,0.4,3.3,4.3,.,.
Cc1cc(C(=O)CN2C(=O)c3ccccc3C2=O)c(C)n1Cc1cccs1,3.2,1.2,-1.2,-0.1,6.3,.,.
CCOC(=O)c1sc(Nc2nc(C)cc(C)n2)nc1C,-1.1,0.4,-1.6,0.9,0.9,.,.
O=C(Nc1nc(-c2ccncc2)cs1)c1ccco1,1.0,0.7,-0.5,0.9,4.5,.,.
Cc1cc(=O)[nH]c(SCc2ccccc2)n1,1.0,-0.4,-1.5,0.0,-1.8,.,.
S=C(N/N=C/c1ccc(Cl)cc1)N1CCOCC1,7.2*,2.1,-0.1,1.4,12.7*,0.3,1.1
CC(C)CC1c2[nH]c3ccccc3c2CCN1C(=O)c1cnccn1 (stereo unspecified),9.6*,1.4,0.9*,.,4.8,1.1,12.3*
CC(Oc1ccccc1)C(=O)N1CCCc2ccccc21 (stereo unspecified),0.5,-0.6,-0.8,-1.4,-1.7,.,.
COc1cccc(NC(=O)Cn2cc3c(n2)CCCCC3)c1,-0.1,0.2,-0.9,-1.2,-1.7,.,.
O=C(NC(=S)Nc1cccc2cccnc12)c1cccs1,6.6*,-0.5,-0.9,-1.2,0.3,-0.1,3.8
Cc1ccc(-c2cc(=O)c3cc(C)ccc3[nH]2)cc1,7.0*,1.3,0.6,-1.7,8.0,1.4,7.0*
Cc1cc2nc(-c3ccc(Cl)cc3)c(CC(C)(C)C)n2c(C)c1Br,1.6,-2.1,0.5,.,4.2,.,.
O=C1NC(=O)C(CC(=O)N(Cc2cccs2)C2(C(=O)NC3CCCC3)CCCCC2)N1 (stereo unspecified),8.7*,0.4,-0.6,-0.9,-0.7,-0.2,0.2
COc1ccc(NC(=O)c2sc(SC)nc2N)cc1,7.3*,1.2,1.3*,1.1,12.8*,0.6,9.2*
O=C(CSc1nnc(-c2cnccn2)n1-c1ccccc1)Nc1ccc2cn[nH]c2c1,2.5,-0.5,0.5,.,0.4,.,.
Cc1ccccc1CN1CCCCC(NC(=O)c2ccc3ccccc3c2)C1=O (stereo unspecified),-4.9,-2.1,-1.3,.,-4.0,.,.
